Data: PubChem BioAssay (EPA / NIEHS)
Calls of active or inactive are those of the source. Rule for the calls: active = hit-call score of the fitted dose curve at least 0.9, where 1 is the maximum; inactive = score below 0.9.

Tests used:
Conditions in all cases: mRNA level, 48 h; actives raise or lower the signal
[1] = read-out: Potassium channel subfamily K member 1 (KCNK1), KCNK1 (gene 3775); experiment: LTEA_HepaRG_KCNK1: Life Technologies and Expression Analysis (LTEA) Assay for Potassium channel subfamily K member 1 (KCNK1) using HepaRG (AID 2283511)
Method in brief: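 KCNK1 transcript measured by TaqMan qRT-PCR against three housekeeping genes, after HepaRG cells were treated 48 h with eight half-log concentrations (top 100 uM, 0.5% DMSO). Curves fitted bidirectionally relative to vehicle.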

[2] = read-out: Keratin 19 (KRT19), KRT19 (gene 3880); experiment: LTEA_HepaRG_KRT19: Life Technologies and Expression Analysis (LTEA) Assay for Keratin 19 (KRT19) using HepaRG (AID 2283512)
Method in brief: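 HepaRG, 48 h chemical exposure, 8-pt half-log CRC from 100 uM, 0.5% DMSO vehicle, duplicates. Readout: TaqMan qRT-PCR of KRT19 mRNA, housekeeping-normalized (ACTB/GAPDH/POLR2A). Bidirectional fit vs DMSO baseline.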

[3] = read-out: JUN Transcription Factor, JUN (gene 3725); experiment: LTEA_HepaRG_JUN: Life Technologies and Expression Analysis (LTEA) Assay for JUN Transcription Factor using HepaRG (AID 2283513)
Method in brief: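 mRNA measured by TaqMan qRT-PCR after 48 h chemical exposure of HepaRG cultures; normalization to three housekeeping genes. Duplicate eight-point half-log curves from 100 uM in 0.5% DMSO; gain or loss fitted against DMSO baseline.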

[4] = read-out: Lipase C (LIPC), LIPC (gene 3990); experiment: LTEA_HepaRG_LIPC: Life Technologies and Expression Analysis (LTEA) Assay for Lipase C (LIPC) using HepaRG (AID 2283514)
Method in brief: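 LIPC expression was quantified by qRT-PCR against three housekeeping genes (ACTB, GAPDH, POLR2A). Differentiated human HepaRG cells received eight half-log doses (top 100 uM, 0.5% DMSO) in duplicate for 48 h; fitting bidirectional relative to DMSO.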

[5] = read-out: MicroRNA 122 (MIR122), gene 406906; experiment: LTEA_HepaRG_MIR122: Life Technologies and Expression Analysis (LTEA) Assay for MicroRNA 122 (MIR122) using HepaRG (AID 2283516); note: the transcript read is the microRNA miR-122
Method in brief: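 Expression measured by microfluidic qRT-PCR with three housekeeping genes for normalisation, after 48 h treatment of HepaRG cultures. Eight concentrations (top 100 uM, half-log steps, 0.5% DMSO vehicle) in duplicate; gain or loss fitted relative to vehicle.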

[6] = read-out: matrix metalloproteinase-10 (MMP10), MMP10 (gene 4319); experiment: LTEA_HepaRG_MMP10: Life Technologies and Expression Analysis (LTEA) Assay for matrix metalloproteinase-10 (MMP10) using HepaRG (AID 2283517)
Method in brief: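 Expression measured by TaqMan qRT-PCR with ACTB/GAPDH/POLR2A normalisation after 48 h chemical exposure of HepaRG cells. Eight half-log concentrations, top 100 uM, 0.5% DMSO vehicle, duplicates; gain or loss fitted against vehicle.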

MYC, MYC (gene 4609) = experiment: LTEA_HepaRG_MYC: Life Technologies and Expression Analysis (LTEA) Assay for MYC using HepaRG (AID 2283518)
Method in brief: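 qRT-PCR read-out of MYC transcript (Fluidigm TaqMan, housekeeping-normalized) after 48 h chemical exposure of HepaRG cells; eight concentrations, top 100 uM, half-log steps. Bidirectional curve fitting against 0.5% DMSO vehicle baseline.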

[7] = read-out: matrix metalloproteinase-3 (MMP3), MMP3 (gene 4314); experiment: LTEA_HepaRG_MMP3: Life Technologies and Expression Analysis (LTEA) Assay for matrix metalloproteinase-3 (MMP3) using HepaRG (AID 2283519)
Method in brief: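 Fluidigm-based TaqMan qRT-PCR, normalized to ACTB, GAPDH and POLR2A and fitted bidirectionally versus 0.5% DMSO, measured transcript levels. Treatment: duplicate 48 h exposures of HepaRG cells, ~100,000/well, to eight half-log concentrations topping at 100 uM.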

[8] = read-out: Paternally Expressed 10 (PEG10), PEG10 (gene 23089); experiment: LTEA_HepaRG_PEG10: Life Technologies and Expression Analysis (LTEA) Assay for Paternally Expressed 10 (PEG10) using HepaRG (AID 2283520);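 for AC50: PEG10 transcript by qRT-PCR normalised to ACTB GAPDH and POLR2A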
Method in brief: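 PEG10 transcript measured by Fluidigm qRT-PCR, normalized to three housekeeping genes, in HepaRG cells treated 48 h (highest 100 uM, half-log steps, 0.5% DMSO vehicle). Cells plated 48 h before switching to serum-free induction medium.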

[9] = read-out: Nuclear factor NF-kappa-B p105 subunit (Homo sapiens) (UniProt P19838); experiment: LTEA_HepaRG_NFKB1: Life Technologies and Expression Analysis (LTEA) Assay for Nuclear Factor Kappa B Subunit 1 (NFKB1) using HepaRG (AID 2283521)
Method in brief: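 Differentiated human HepaRG cells in serum-free induction medium with 0.5% DMSO were exposed for 48 h to eight half-log concentrations, top 100 uM, in duplicate. NFKB1 mRNA measured by Fluidigm TaqMan qRT-PCR, normalised to ACTB, GAPDH and POLR2A; bidirectional fit versus DMSO.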

[10] = read-out: Protein phosphatase 2A (PPP2R4), PTPA (gene 5524); experiment: LTEA_HepaRG_PPP2R4: Life Technologies and Expression Analysis (LTEA) Assay for Protein phosphatase 2A (PPP2R4) using HepaRG (AID 2283522)
Method in brief: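 Expression was quantified by Fluidigm qRT-PCR normalised to three housekeeping genes after 48 h treatment. Human HepaRG cells received an 8-point series from 100 µM downward by half-logs, in duplicate with 0.5% DMSO vehicle and 1 mM phenobarbital as induction control.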

[11] = read-out: solute carrier (SLC22A1), SLC22A1 (gene 6580); experiment: LTEA_HepaRG_SLC22A1: Life Technologies and Expression Analysis (LTEA) Assay for solute carrier (SLC22A1) using HepaRG (AID 2283524)
Method in brief: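 Transcript level of SLC22A1 quantified by qRT-PCR (normalized to three housekeeping genes) after 48 h chemical exposure of HepaRG cells, eight concentrations up to 100 µM, half-log steps, 0.5% DMSO vehicle. Gain or loss relative to DMSO fitted bidirectionally.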

[12] = read-out: Pyruvate Dehydrogenase Kinase 4 (PDK4), PDK4 (gene 5166); experiment: LTEA_HepaRG_PDK4: Life Technologies and Expression Analysis (LTEA) Assay for Pyruvate Dehydrogenase Kinase 4 (PDK4) using HepaRG (AID 2283525)
Method in brief: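 Readout is qRT-PCR of PDK4 transcript, normalized to three housekeeping genes, with bidirectional fitting against 0.5% DMSO vehicle. Differentiated HepaRG cells were treated 48 h in serum-free induction medium, duplicate wells, eight-point half-log series topping at 100 uM.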

[13] = read-out: NAD(P)H dehydrogenase [quinone] 1 (NQO1), NQO1 (gene 1728); experiment: LTEA_HepaRG_NQO1: Life Technologies and Expression Analysis (LTEA) Assay for NAD(P)H dehydrogenase [quinone] 1 (NQO1) using HepaRG (AID 2283526)
Method in brief: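 NQO1 transcript induction or loss measured by TaqMan qRT-PCR, referenced to three housekeeping genes and fitted bidirectionally against 0.5% DMSO. HepaRG cultures exposed 48 h, duplicate, eight-point half-log series, top 100 uM.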

[14] = read-out: succinate dehydrogenase complex iron sulfur subunit B (SDHB), SDHB (gene 6390); experiment: LTEA_HepaRG_SDHB: Life Technologies and Expression Analysis (LTEA) Assay for succinate dehydrogenase complex iron sulfur subunit B (SDHB) using HepaRG (AID 2283528)
Method in brief: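 HepaRG cells (~100,000/well, plated 48 h) exposed in duplicate for 48 h in serum-free induction medium to 8-point half-log series from 100 uM in 0.5% DMSO; mRNA by qRT-PCR normalised to ACTB, GAPDH, POLR2A; bidirectional fit versus DMSO.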

[15] = read-out: Signal transducer and activator of transcription 3 (Homo sapiens) (UniProt P40763); experiment: LTEA_HepaRG_STAT3: Life Technologies and Expression Analysis (LTEA) Assay for Signal transducer and activator of transcription (STAT3) using HepaRG (AID 2283529)
Method in brief: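 STAT3 transcript quantified by qRT-PCR against three housekeeping genes (ACTB, GAPDH, POLR2A), fitted both directions relative to DMSO. HepaRG cultures exposed 48 h to eight half-log concentrations, top 100 uM, 0.5% DMSO, serum-free induction medium.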

[16] = read-out: solute carrier (SLCO1B1), SLCO1B1 (gene 10599); experiment: LTEA_HepaRG_SLCO1B1: Life Technologies and Expression Analysis (LTEA) Assay for solute carrier (SLCO1B1) using HepaRG (AID 2283530)
Method in brief: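 SLCO1B1 transcript read by qRT-PCR (Fluidigm arrays), normalized to three housekeeping genes, after 48 h chemical exposure of HepaRG cells; bidirectional concentration-response fitting versus 0.5% DMSO baseline. Eight-point half-log series, maximum 100 uM.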

[17] = read-out: Phosphatase and tensin (PTEN), PTEN (gene 5728); experiment: LTEA_HepaRG_PTEN: Life Technologies and Expression Analysis (LTEA) Assay for Phosphatase and tensin (PTEN) using HepaRG (AID 2283523)
Method in brief: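 Read-out: TaqMan qRT-PCR of PTEN transcript, normalized to three housekeeping genes, fitted in both directions against 0.5% DMSO. Differentiated human HepaRG cultures received chemicals for 48 h, eight-point half-log series topping at 100 uM.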

[18] = read-out: Nuclear factor erythroid 2-related factor 2 (Homo sapiens) (UniProt Q16236); experiment: LTEA_HepaRG_NFE2L2: Life Technologies and Expression Analysis (LTEA) Assay for Nuclear factor erythroid 2-related factor 2 (NFE2L2) Transcription Factor using HepaRG (AID 2283527);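 note: TaqMan qRT-PCR transcript level normalised to ACTB GAPDH and POLR2A housekeeping genes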
Method in brief: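 NFE2L2 transcript level was read by qRT-PCR (housekeeping ACTB/GAPDH/POLR2A normalisation) after 48 h chemical treatment of HepaRG in serum-free induction medium. Duplicate 8-point half-log curves, top 100 uM, 0.5% DMSO vehicle; up- or down-regulation fitted against vehicle.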

Measured: AC50

Chain of Nuclear factor NF-kappa-B p105 subunit (Homo sapiens) (P19838 whole entry, looked up): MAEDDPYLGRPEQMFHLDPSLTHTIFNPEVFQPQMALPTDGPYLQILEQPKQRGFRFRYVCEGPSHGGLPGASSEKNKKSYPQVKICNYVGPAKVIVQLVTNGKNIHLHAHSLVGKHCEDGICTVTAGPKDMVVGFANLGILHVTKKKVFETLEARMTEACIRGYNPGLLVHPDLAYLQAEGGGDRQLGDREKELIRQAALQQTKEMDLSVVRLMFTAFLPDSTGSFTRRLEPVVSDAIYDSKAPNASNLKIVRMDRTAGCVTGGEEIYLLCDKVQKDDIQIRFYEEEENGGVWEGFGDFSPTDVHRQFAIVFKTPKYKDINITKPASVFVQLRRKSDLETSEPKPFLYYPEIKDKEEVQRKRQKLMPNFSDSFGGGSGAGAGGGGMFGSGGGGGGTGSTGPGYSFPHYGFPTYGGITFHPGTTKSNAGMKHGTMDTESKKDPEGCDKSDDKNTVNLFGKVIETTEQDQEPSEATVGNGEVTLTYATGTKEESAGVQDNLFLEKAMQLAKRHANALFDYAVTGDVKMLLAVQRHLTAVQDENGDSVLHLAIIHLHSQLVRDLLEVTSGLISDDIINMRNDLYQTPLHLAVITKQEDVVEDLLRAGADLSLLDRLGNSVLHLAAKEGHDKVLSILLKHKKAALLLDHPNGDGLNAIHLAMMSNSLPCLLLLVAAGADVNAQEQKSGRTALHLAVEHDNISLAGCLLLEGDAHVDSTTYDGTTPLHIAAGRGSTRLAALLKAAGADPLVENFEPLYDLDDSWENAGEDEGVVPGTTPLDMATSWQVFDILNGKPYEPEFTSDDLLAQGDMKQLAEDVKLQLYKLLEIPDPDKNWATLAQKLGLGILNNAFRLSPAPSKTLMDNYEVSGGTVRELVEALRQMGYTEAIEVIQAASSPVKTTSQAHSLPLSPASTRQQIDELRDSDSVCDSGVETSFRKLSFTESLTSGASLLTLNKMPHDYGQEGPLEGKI
Chain of Nuclear factor erythroid 2-related factor 2 (Homo sapiens) (Q16236 whole entry, looked up): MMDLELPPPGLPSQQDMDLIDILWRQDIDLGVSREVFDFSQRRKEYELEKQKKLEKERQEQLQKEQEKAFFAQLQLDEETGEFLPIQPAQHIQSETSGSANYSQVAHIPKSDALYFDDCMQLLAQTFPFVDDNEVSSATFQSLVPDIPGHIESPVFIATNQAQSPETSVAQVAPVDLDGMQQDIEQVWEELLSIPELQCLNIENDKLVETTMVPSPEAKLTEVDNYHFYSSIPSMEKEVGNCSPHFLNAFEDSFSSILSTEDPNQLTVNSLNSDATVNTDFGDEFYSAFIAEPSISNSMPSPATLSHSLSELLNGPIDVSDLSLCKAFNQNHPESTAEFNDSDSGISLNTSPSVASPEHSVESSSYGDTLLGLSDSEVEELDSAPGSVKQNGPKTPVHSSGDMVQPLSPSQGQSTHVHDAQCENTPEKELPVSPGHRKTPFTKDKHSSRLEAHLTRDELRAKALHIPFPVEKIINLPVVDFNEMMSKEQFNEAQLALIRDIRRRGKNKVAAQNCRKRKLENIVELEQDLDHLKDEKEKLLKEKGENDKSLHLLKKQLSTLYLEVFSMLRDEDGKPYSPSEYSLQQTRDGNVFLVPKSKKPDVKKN
Chain of Signal transducer and activator of transcription 3 (Homo sapiens) (P40763 whole entry, looked up): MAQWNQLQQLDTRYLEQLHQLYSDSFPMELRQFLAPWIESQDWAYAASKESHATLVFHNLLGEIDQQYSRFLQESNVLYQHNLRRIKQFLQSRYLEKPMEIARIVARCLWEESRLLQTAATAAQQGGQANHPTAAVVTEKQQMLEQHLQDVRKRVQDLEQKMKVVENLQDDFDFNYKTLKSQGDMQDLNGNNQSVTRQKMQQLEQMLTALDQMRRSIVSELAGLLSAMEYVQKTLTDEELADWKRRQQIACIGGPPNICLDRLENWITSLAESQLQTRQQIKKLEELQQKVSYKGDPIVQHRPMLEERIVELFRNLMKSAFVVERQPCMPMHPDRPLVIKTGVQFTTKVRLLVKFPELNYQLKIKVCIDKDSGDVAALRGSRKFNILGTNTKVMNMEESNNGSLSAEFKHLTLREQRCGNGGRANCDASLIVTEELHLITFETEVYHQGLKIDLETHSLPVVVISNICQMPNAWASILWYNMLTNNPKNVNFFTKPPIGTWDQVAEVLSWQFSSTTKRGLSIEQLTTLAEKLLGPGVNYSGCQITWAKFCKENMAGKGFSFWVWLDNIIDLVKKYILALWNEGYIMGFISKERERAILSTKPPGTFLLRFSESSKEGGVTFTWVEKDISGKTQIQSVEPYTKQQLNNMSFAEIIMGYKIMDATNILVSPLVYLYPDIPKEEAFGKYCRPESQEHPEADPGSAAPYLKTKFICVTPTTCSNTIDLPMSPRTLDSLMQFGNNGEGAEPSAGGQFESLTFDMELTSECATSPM

O=c1n(CC2CO2)c(=O)n(CC2CO2)c(=O)n1CC1CO1 (configuration not stated)
active: [4] 71.5 µM
not listed: [17] | [18]
inactive: all other assays above

COCCOc1cc2cc(C(=O)NC3CCN(C(C)C)CC3)n(CC(=O)Nc3ccc(Cl)cn3)c2cn1
active: [2] 7.89 µM | [4] 45 µM | [5] 45 µM | [8] 45 µM | [17] 45 µM | [11] 62.1 µM | [12] 37.4 µM | [16] 56.5 µM
not listed: [13] | [18]
inactive: all other assays above

COc1ccc(/C=C/S(=O)(=O)NC(=O)c2ccc(C)cc2Cl)cc1
active: [8] 75.3 µM | [10] 0.11 µM | [12] 6.62 µM
not listed: [17] | [18]
inactive: all other assays above

CC(C)CCCCCCCOC(=O)CCCCC(=O)OCCCCCCCC(C)C
not listed: [13] | [17]
inactive: all other assays above

C=CCCCCCCCCC(=O)O
not listed: [13] | [17]
inactive: all other assays above

Cc1ccc(N)cc1O
not listed: [9] | [13]
inactive: all other assays above

CCOC(=O)CC(CC(=O)OCC)(OC(C)=O)C(=O)OCC
not listed: [13] | [17]
inactive: all other assays above

O=P(OC(CCl)CCl)(OC(CCl)CCl)OC(CCl)CCl
active: [2] 50 µM | [4] 65.3 µM | [5] 59.6 µM | MYC, MYC (gene 4609) 82.9 µM | [7] 23.3 µM | [8] 12.7 µM | [10] 85.3 µM | [11] 75.2 µM | [14] 85 µM | [16] 50 µM
inactive: [1] | [3] | [6] | [12] | [15]

CC(C)=CCCC(C)CCO (configuration not stated)
not listed: [17]
inactive: all other assays above
